Experimental data reported in PubChem BioAssay AID1159580 (chemical genetic matrix, 2015).
Screen size: about 5,500 compounds; about 2,000 (36%) were called active. Inconclusive results (about 18%) are left out. Rule as the data show it: active = normalized growth mostly below about 0.91 (no sharp cut-off); inconclusive = no clear call, values can overlap the other calls; inactive = mostly above about 0.92. The list shows a part of the results.

Test: chemical genetic growth profiling, strain panel (AID 1159580);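 also: tested at 20 µM; growth read once vehicle control cultures reached saturation at 30 °C; 1 = growth at the plate median or of vehicle wells; lower values mean less growth of the strain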
Conditions: growth OD

Measured: normalized growth

CC1=CCc2c(cc3oc(C)cc(=O)c3c2O)OC1
active: S. cerevisiae deletion strains, locus YKL085W, strain MDH1 (second series), active compounds read low 0.903 | S. cerevisiae deletion strains, locus YKL085W, strain MDH1, active compounds read low 0.903 | S. cerevisiae deletion strains, locus YKL190W, strain CNB1, active compounds read low 0.902 | S. cerevisiae deletion strains, locus YKR001C, strain vps1, active compounds read low 0.759 | S. cerevisiae deletion strains, locus YLR268W, strain sec22, active compounds read low 0.869 | S. cerevisiae deletion strains, locus YLR342W, strain FKS1 (second series), active compounds read low 0.792 | S. cerevisiae deletion strains, locus YLR418C, strain cdc73, active compounds read low 0.639 | S. cerevisiae deletion strains, locus YMR223W, strain ubp8, active compounds read low 0.902 | S. cerevisiae deletion strains, locus YMR263W, strain SAP30, active compounds read low 0.865 | S. cerevisiae deletion strains, locus YNL067W, strain RPL9B, active compounds read low 0.844 | S. cerevisiae deletion strains, locus YNL153C, strain GIM3, active compounds read low 0.858 | S. cerevisiae deletion strains, locus YNL233W, strain BNI4, active compounds read low 0.807 | S. cerevisiae deletion strains, locus YNL307C, strain MCK1, active compounds read low 0.651 | S. cerevisiae deletion strains, locus YOL147C, strain pex11, active compounds read low 0.922 | S. cerevisiae deletion strains, locus YOR184W, strain ser1, active compounds read low 0.782 | S. cerevisiae deletion strains, locus YOR270C, strain vph1, active compounds read low 0.683 | S. cerevisiae deletion strains, locus YPL055C, strain LGE1, active compounds read low 0.716 | S. cerevisiae deletion strains, strain wtn01, active compounds read low 0.843 | S. cerevisiae strains, strain wild type, active compounds read low 0.878
inactive: S. cerevisiae deletion strains, locus YJR075W, strain HOC1, active compounds read low 0.926 | S. cerevisiae deletion strains, locus YKL009W, strain mrt4, active compounds read low 0.912 | S. cerevisiae deletion strains, locus YKL068W, active compounds read low 0.974 | S. cerevisiae deletion strains, locus YKL160W, strain elf1, active compounds read low 0.978 | S. cerevisiae deletion strains, locus YKR026C, strain gcn3, active compounds read low 0.951 | S. cerevisiae deletion strains, locus YKR091W, strain srl3, active compounds read low 0.977 | S. cerevisiae deletion strains, locus YLL001W, strain dnm1, active compounds read low 0.968 | S. cerevisiae deletion strains, locus YLL026W, active compounds read low 0.97 | S. cerevisiae deletion strains, locus YLL041C, strain sdh2, active compounds read low 0.972 | S. cerevisiae deletion strains, locus YLR027C, strain aat2, active compounds read low 0.984 | S. cerevisiae deletion strains, locus YLR039C, strain RIC1, active compounds read low 0.766 | S. cerevisiae deletion strains, locus YLR058C, strain SHM2, active compounds read low 0.923 | S. cerevisiae deletion strains, locus YLR102C, strain apc9, active compounds read low 0.97 | S. cerevisiae deletion strains, locus YLR113W, strain HOG1, active compounds read low 0.931 | S. cerevisiae deletion strains, locus YLR221C, strain rsa3, active compounds read low 0.944 | S. cerevisiae deletion strains, locus YLR258W, strain gsy2, active compounds read low 0.95 | S. cerevisiae deletion strains, locus YLR262C, strain YPT6 (second series), active compounds read low 0.883 | S. cerevisiae deletion strains, locus YLR262C, strain YPT6, active compounds read low 0.772 | S. cerevisiae deletion strains, locus YLR320W, strain mms22, active compounds read low 0.932 | S. cerevisiae deletion strains, locus YLR330W, strain CHS5, active compounds read low 0.944 | S. cerevisiae deletion strains, locus YLR342W, strain FKS1, active compounds read low 1 | S. cerevisiae deletion strains, locus YLR357W, strain rsc2, active compounds read low 1.01 | S. cerevisiae deletion strains, locus YLR370C, strain arc18, active compounds read low 0.998 | S. cerevisiae deletion strains, locus YLR371W, strain rom2, active compounds read low 0.916 | S. cerevisiae deletion strains, locus YLR384C, strain iki3, active compounds read low 0.988 | S. cerevisiae deletion strains, locus YML016C, strain PPZ1, active compounds read low 0.953 | S. cerevisiae deletion strains, locus YML032C, strain rad52, active compounds read low 0.917 | S. cerevisiae deletion strains, locus YML120C, strain ndi1, active compounds read low 0.957 | S. cerevisiae deletion strains, locus YML124C, strain tub3, active compounds read low 0.966 | S. cerevisiae deletion strains, locus YMR058W, strain fet3, active compounds read low 0.936 | S. cerevisiae deletion strains, locus YMR078C, strain ctf18, active compounds read low 0.956 | S. cerevisiae deletion strains, locus YMR125W, strain sto1, active compounds read low 0.975 | S. cerevisiae deletion strains, locus YMR129W, active compounds read low 0.967 | S. cerevisiae deletion strains, locus YMR205C, strain PFK2, active compounds read low 0.971 | S. cerevisiae deletion strains, locus YMR231W, strain pep5, active compounds read low 0.998 | S. cerevisiae deletion strains, locus YMR307W, strain GAS1, active compounds read low 0.733 | S. cerevisiae deletion strains, locus YNL071W, strain lat1, active compounds read low 0.979 | S. cerevisiae deletion strains, locus YNL128W, strain TEP1, active compounds read low 0.881 | S. cerevisiae deletion strains, locus YNL183C, strain NPR1, active compounds read low 0.92 | S. cerevisiae deletion strains, locus YNL209W, strain ssb2, active compounds read low 1.01 | S. cerevisiae deletion strains, locus YNL248C, strain rpa49, active compounds read low 0.971 | S. cerevisiae deletion strains, locus YNL250W, strain rad50, active compounds read low 0.971 | S. cerevisiae deletion strains, locus YNL271C, strain bni1, active compounds read low 0.959 | S. cerevisiae deletion strains, locus YNL298W, strain CLA4, active compounds read low 0.925 | S. cerevisiae deletion strains, locus YNL322C, strain KRE1 (second series), active compounds read low 0.984 | S. cerevisiae deletion strains, locus YNL322C, strain KRE1, active compounds read low 0.94 | S. cerevisiae deletion strains, locus YNR049C, strain mso1, active compounds read low 0.981 | S. cerevisiae deletion strains, locus YNR052C, strain pop2, active compounds read low 0.973 | S. cerevisiae deletion strains, locus YOL006C, strain TOP1, active compounds read low 0.554 | S. cerevisiae deletion strains, locus YOL012C, strain htz1 1.55 | S. cerevisiae deletion strains, locus YOR001W, strain rrp6, active compounds read low 0.969 | S. cerevisiae deletion strains, locus YOR061W, strain CKA2, active compounds read low 0.972 | S. cerevisiae deletion strains, locus YOR069W, strain VPS5, active compounds read low 0.973 | S. cerevisiae deletion strains, locus YOR070C, strain gyp1, active compounds read low 0.965 | S. cerevisiae deletion strains, locus YOR080W, strain dia2, active compounds read low 0.986 | S. cerevisiae deletion strains, locus YOR083W, strain WHI5, active compounds read low 0.951 | S. cerevisiae deletion strains, locus YOR106W, strain vam3, active compounds read low 0.945 | S. cerevisiae deletion strains, locus YOR136W, strain idh2, active compounds read low 0.963 | S. cerevisiae deletion strains, locus YOR144C, strain elg1, active compounds read low 0.979 | S. cerevisiae deletion strains, locus YOR231W, strain MKK1, active compounds read low 0.958 | S. cerevisiae deletion strains, locus YOR265W, strain rbl2, active compounds read low 0.983 | S. cerevisiae deletion strains, locus YOR290C, strain snf2, active compounds read low 0.979 | S. cerevisiae deletion strains, locus YOR316C, strain cot1, active compounds read low 0.974 | S. cerevisiae deletion strains, locus YPL051W, strain arl3, active compounds read low 0.976 | S. cerevisiae deletion strains, locus YPL078C, strain atp4, active compounds read low 0.926 | S. cerevisiae deletion strains, locus YPL106C, strain sse1, active compounds read low 0.952 | S. cerevisiae deletion strains, locus YPL240C, strain hsp82, active compounds read low 0.97 | S. cerevisiae deletion strains, locus YPL241C, strain CIN2, active compounds read low 0.973 | S. cerevisiae deletion strains, locus YPL256C, strain CLN2, active compounds read low 0.99 | S. cerevisiae deletion strains, locus YPR119W, strain clb2, active compounds read low 0.956 | S. cerevisiae deletion strains, locus YPR141C, strain kar3, active compounds read low 0.972 | S. cerevisiae deletion strains, locus YPR163C, strain tif3, active compounds read low 0.921 | S. cerevisiae deletion strains, locus YPR167C, strain met16, active compounds read low 0.963
